D2 ag-1: activates the human D2 dopamine receptor. P14416. DiscoveRx PathHunter D2 beta-arrestin, luminescence, 90 min; 100% = 57 uM dopamine signal. activation, % (concentration not given with the values). 360,000 tested, 0.084% active. AID 624465; in the data active means activation above about 40%; inconclusive means between about 15% and that limit
Target sequence (P14416 whole entry, looked up): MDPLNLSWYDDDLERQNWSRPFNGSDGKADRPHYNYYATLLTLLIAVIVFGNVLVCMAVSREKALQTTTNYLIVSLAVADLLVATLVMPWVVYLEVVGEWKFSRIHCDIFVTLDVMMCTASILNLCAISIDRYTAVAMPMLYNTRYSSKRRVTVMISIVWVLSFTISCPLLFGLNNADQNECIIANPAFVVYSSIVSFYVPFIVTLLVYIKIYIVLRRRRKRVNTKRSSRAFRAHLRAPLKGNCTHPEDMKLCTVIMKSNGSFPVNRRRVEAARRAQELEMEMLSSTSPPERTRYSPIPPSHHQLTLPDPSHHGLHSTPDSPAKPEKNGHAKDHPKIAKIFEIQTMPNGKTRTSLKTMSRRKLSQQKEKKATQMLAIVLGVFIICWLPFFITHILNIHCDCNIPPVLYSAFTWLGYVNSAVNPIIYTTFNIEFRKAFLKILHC
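DiscoveRx PathHunter D2 beta-arrestin cells (2,100/well) attached overnight, then compound-stimulated 90 min at 37 C in HBSS/10 mM HEPES/0.1% Tween-20 buffer; beta-galactosidase complementation read by luminescence after 1 h at ambient temperature. Dopamine 57 uM final (EC100) as control.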
D2 ag-2: activates the human D2 dopamine receptor; P14416; HEK293 T-REx D2 cells, calcium flux agonist mode; activation, % at 2 µM; 340,000 tested, 0.53% active; AID 485358;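 active means activation over 3 SD above normal in the single-dose calcium agonist read, cut at about 30% in these data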; further: 0% is about no effect
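Calcium-flux readout, 1 cycle/sec over 180 s following compound pin transfer, in inducible HEK293 Trex D2 cells (force-coupled); dopamine controls included. Positive calcium responses during this window marked compounds as potential agonists.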
LDHA block: LDHA (human) enzyme inhibition | P00338 | purified LDHA, NADH/diaphorase-resazurin fluorescence; stronger effect = lower value | activity change, % (values are at about 110 or 230 µM) | 480,000 tested, 0.15% active; in the data active means activity change below about -30%; inconclusive means mostly about -25% to -30%;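 further: plate controls were DMSO wells for no effect and wells without enzyme for full effect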
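Remaining NADH was detected by diaphorase (0.133 mg/mL) converting 37 µM resazurin to fluorescent resorufin, read at 0 and 20 minutes. The preceding 5-minute room-temperature reaction used 2 nM LDHA, 0.2 mM sodium pyruvate and 0.06 mM NADH at pH 7.4.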
D2 PAM-1: potentiates the human D2 dopamine receptor allosterically; DiscoveRx D2 beta-arrestin cells, luminescence, 90 min; 100% = 57 uM dopamine signal; potentiation, % (concentration not given with the values); 360,000 tested, 0.23% active; AID 624464; in the data active means potentiation above about 50%; inconclusive means mostly about 30% to 49%
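PathHunter D2 cells, attached overnight at 37 deg C, received compound in DMSO plus dopamine at EC20 (50 nM final) for 90 min at 37 deg C. Beta-arrestin recruitment was read as luminescence after 1 h with detection reagent at ambient temperature.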
D2 antag: antagonists of human D2 dopamine receptor. HEK293 TREx D2 cells, calcium flux, dopamine EC80. inhibition, % at 10 µM. 340,000 tested, 2% active; in the data active means inhibition above about 30%; inactive means below that, where a call was filed; further: 0% is about no effect
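Dopamine at EC80 is the agonist stimulus; test compounds precede it by 180 s. Calcium flux read kinetically in a force-coupled, inducible HEK293 T-REx D2 cell line.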
D2 PAM-2: positively modulates the human D2 dopamine receptor allosterically. HEK293 T-REx D2, calcium flux, EC20 dopamine potentiation. potentiation, % at 10 µM. P14416. 340,000 tested, 0.34% active;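 active means potentiation over 3 SD above the plate norm, cut at about 30% in these data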; further: 0% is about no effect
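Tetracycline-induced HEK293 T-REx cells force-coupled to calcium signalling expressed D2; compounds were pin-added after a 10 s baseline, read kinetically 180 s, then an EC20 dopamine challenge followed with a further 180 s calcium read.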
Starred values were filed as active, the others as inactive; ? = inconclusive; . = not tested or not shown. The list is not random: actives were taken first. Their share in the collection is about 2.1%.

SMILES	D2 ag-1	D2 ag-2	LDHA block	D2 PAM-1	D2 antag	D2 PAM-2
Cc1ccc(C(=O)Nc2c(C)cc(-c3ccccc3)oc2=O)cc1	-4	0	5	-8	31*	-6
COc1ccccc1OCC(O)CN1CCN(C(=O)c2ccccc2)CC1 (stereo not given)	-3	33*	-1	-27	3	-12
CC1CCN(c2nc(SCCO)c(C#N)c3c2CCCC3)CC1	.	.	7	.	.	.
Cc1ccccc1Oc1ccc2c(c1)[C@@H]1C[C@H](N(C)C(=O)c3cccnc3)[C@H]([C@H](C)O)C(=O)N1CC2	-8	.	-32*	3	.	.
COC(=O)c1cc(-c2ccc(OC(C)C)cc2)nc2ccccc12	.	.	1	.	.	.
CC(C)c1ccc(-c2nonc2NC(=O)c2cc(=O)c3cc(Br)ccc3o2)cc1	.	.	8	.	.	.
CCn1c(SC(C)C(=O)NCC2CCCO2)nc2ccccc21 (stereo not given)	-1	-2	0	-16	31*	-5
O=C(CN1C2CCCC1CC(NC(=O)c1ccccc1)C2)Nc1ccccc1 (stereo not given)	-1	-2	-8	-14	8	6
Cn1c(SCC(=O)N2CCc3ccccc32)nnc1-c1cccc(NC(=O)c2ccccc2F)c1	.	.	13	.	.	.
CCCc1ccc(OCC(O)CN2CCc3ccccc3C2)cc1 (stereo not given)	1	.	-2	-83	.	.
COc1ccc(-c2[nH]ncc2CN2CCN(C(=O)c3cccs3)CC2)c(F)c1	-3	0	-8	11	14	2
O=C(CN1CCN(c2ccc(F)cc2)CC1)Nc1ccc2c(c1)OCCO2	0	1	-8	-1	3	-7
CCn1c2ccccc2c2cc(CN3CCN(S(=O)(=O)Cc4ccccc4)CC3)ccc21	1	0	-30*	-14	-12	9
Cc1ccc(-c2csc(Nc3cc(C)ccc3C)n2)cc1	.	.	3	.	.	.
CC(C)Oc1ccc(C(=O)Nc2nc3ccccc3[nH]2)cc1	-3	1	-2	0	-2	105*
COc1ccc(-c2c(C#Cc3ccsc3)c3cc(-c4ccc5c(c4)OCCO5)ccc3n2C)cc1	-4	.	1	-2	.	.
CCCCN(CC)C(=O)c1cc2c(C)cc(C)c(C)c2[nH]1	.	.	3	.	.	.
CC(Sc1nnc(Nc2cccc(Cl)c2)s1)C(=O)N(C)c1ccccc1 (stereo not given)	.	.	1	.	.	.
Cc1ccc2oc(=O)cc(CN3CCN(C/C=C/c4ccccc4)CC3)c2c1	-3	-1	-9	-22	58*	-18
CCOc1cc(/C=N\Nc2nc(Nc3ccccc3)nc(N3CCOCC3)n2)ccc1OC(=O)c1ccco1	?	.	0	65*	.	.
Cc1ccc(-c2cnoc2NC(=O)CSc2nc(-c3cccc(Cl)c3)cc(=O)[nH]2)cc1	.	.	-2	.	.	.
O=C(O)/C(=C/c1ccco1)NC(=O)c1ccccc1	-1	1	-4	-12	34*	1
COc1ccc(CN2CCN(Cc3cccc(OC)c3OC)CC2)cc1	.	.	0	.	.	.
COc1ccccc1CNS(=O)(=O)c1ccc2[nH]cc(C(=O)O)c(=O)c2c1	-3	-1	-56*	-14	-2	0
CCN(CC)CCCNC(=S)N1CCN(c2nc3ccccc3n2CC)CC1	6	2	-2	-20	48*	-17
O=C(NNC(=O)c1sccc1-n1cccc1)c1ccc(Cl)cc1	-2	0	0	9	36*	4
O=C(CCC(=O)Nc1ccc(Br)cc1)N/N=C/c1ccccc1F	3	0	1	-6	7	-1
CCc1ccccc1NC(=S)NC1CC2CCC(C1)N2Cc1ccc(F)cc1 (stereo not given)	0	1	1	-6	78*	-28
CCN(CC)C(=O)COc1ccc2oc(C)c(C(=O)OC(C)C)c2c1	-4	0	-1	-5	31*	-6
CSc1ccc(OC2CCCCC2NS(=O)(=O)c2ccccc2)cc1 (stereo not given)	-6	-1	-2	-5	7	5

Screening results as filed in PubChem.
